Screening results (PubChem)
HCMV inh – qHTS Assay for inhibitors of the human cytomegalovirus (HCMV); HFF cells, HCMV-luciferase reporter, 72 h; stronger effect = lower value; activity change, negative = inhibition, % at 57.5 µM; 4.5% of 410,000 active; in the data active means activity change below about -60%; inconclusive means no clear call, values can overlap the other calls; inactive means above about -39%
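Compounds were evaluated in HFFs infected with an HCMV luciferase reporter virus (MOI 1 PFU/cell). Luciferase in lysates collected 72 h post infection served as the replication measure.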
Sm TGR inh – qHTS Assay for the Inhibitors of Schistosoma Mansoni Peroxiredoxins; purified TGR, DTNB reduction, TNB absorbance 405 nm; Potency, µM (titrated, usually from 114 µM), most hits filed as inhibitors; 3% of 360,000 active; further: nearly all actives have a fitted effect of over 60% in size
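First, TGR (20 nM dispensed) and NADPH were mixed with compound. Second, a 15 min room-temperature incubation followed. Third, further NADPH and then DTNB were added to start the reaction. Finally, TNB absorbance was monitored kinetically.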
Pf growth 96h – Primary qHTS for delayed death inhibitors of the malarial parasite plastid, 96 hour incubation; 6.9% of 320,000 active; P. falciparum luciferase reporter growth, 96 h; Potency, µM (top dose mostly 28.7 µM), actives largely listed as inhibitors
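Compounds incubated with erythrocytes infected by luciferase-expressing P. falciparum (2% hematocrit, 0.05% parasitemia final) for 96 hours, 37 C in 5% CO2. Growth inhibition scored as decreased luciferase luminescence.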
HCV inhibitor – qHTS Assay for Inhibitors of Hepatitis C Virus (HCV) | Huh7.5.1 HCVcc-Cre infection, luciferase reporter, 44 h | Potency, µM (doses to about 41.8 µM), usual class: inhibitors | 3.4% of 340,000 active
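HCVcc-Cre virus at an moi near 0.5 was added right after compound to cells cultured 4 h from seeding (1,000 cells/well). Luciferase activity was determined 44 h later, 15 min after substrate addition at RT.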
Pf growth 48h – Primary qHTS for delayed death inhibitors of the malarial parasite plastid, 48 hour incubation | P. falciparum luciferase growth in erythrocytes, 48 h | Potency, µM (titrated, usually from 28.7 µM), hits mostly inhibitors | 5.9% of 310,000 active
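Erythrocytes infected with P. falciparum carrying an integrated firefly luciferase reporter (2% hematocrit, 0.1% parasitemia final) were exposed to compounds in RPMI 1640 with 0.5% Albumax at 37 C, 5% CO2. Growth inhibition was scored as reduced luminescence.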
SARS PLpro yeast – qHTS of Yeast-based Assay for SARS-CoV PLP; S. cerevisiae expressing SARS-CoV PLpro, growth rescue; Potency, µM (doses to about 32.9 µM), most hits filed as activators; 0.19% of 330,000 active; calls by dose curve; further: nearly all actives have a fitted effect of over 55% in size
Large screens that a line does not name were inactive. Hits are enriched below; roughly 15% of the tested compounds scored in any of these assays. Unless noted, the call rests on the fitted dose curve; in most records, active means well fitted curve in the direction sought with a large enough effect; inconclusive means small, poorly fitted or top-dose-only effect, or another doubt; inactive means no such curve, though single readings can be large; an effect the other way counts as inactive or inconclusive.

C[C@@H]1O[C@@H](O[C@H]2C[C@@H](O)[C@]3(CO)[C@@H]4C(CC[C@]3(O)C2)[C@@]2(O)CC[C@H](C3COC(=O)C3)[C@@]2(C)C[C@H]4O)[C@H](O)[C@H](O)[C@H]1O (some centres not stated)	HCMV inh -99.2, HCV inhibitor inconclusive (no result: SARS PLpro yeast)
Clc1cccc(Cl)c1C[n+]1ccc2ccccc2c1	HCMV inh -94.0, HCV inhibitor inconclusive, Pf growth 48h 2.08µM
COc1ccc(NC(=O)C2=CC(c3ccc(C)cc3)=NS(=O)(=O)N2C)cc1OC	HCMV inh -62.1, HCV inhibitor inconclusive
O=C1N(c2ccccc2C(F)(F)F)O[C@@]1(c1ccccc1)C1CCCC1	Pf growth 96h 0.83µM, Pf growth 48h 0.74µM
COc1[nH]c2ccc(F)cc2c1C(=O)OCC1CCN(CCNS(C)(=O)=O)CC1	HCV inhibitor inconclusive (no result: Sm TGR inh, Pf growth 96h, Pf growth 48h, SARS PLpro yeast)
Cc1cc(NC(=O)CN2CCC(C)CC2)nc2c1c(=O)oc1ccccc12	none (no result: Pf growth 96h, HCV inhibitor, Pf growth 48h, SARS PLpro yeast)
OC[C@@H]1CN(Cc2ccc3c(c2)OCO3)C[C@H](n2cnc3c(NC4CCC4)ncnc32)O1	none (no result: Sm TGR inh, Pf growth 96h, HCV inhibitor, Pf growth 48h, SARS PLpro yeast)
CC1CN(C(=S)Nc2ccc(Br)cc2)CC(C)O1 (configuration not stated)	Pf growth 96h inconclusive
Cc1onc(-c2ccccc2)c1CNC(=O)Nc1ccc(C(F)(F)F)cc1	HCMV inh inconclusive, Pf growth 96h 4.15µM, HCV inhibitor inconclusive, Pf growth 48h 6.57µM
Cc1ccc(-c2nc(CN3CCN(C(=O)C4CCCO4)CC3)cs2)cc1 (configuration not stated)	HCMV inh -71 (no result: HCV inhibitor)
COCCn1cnc2c(c1=O)c1nc3ccccc3nc1n2/N=C/c1ccc(OC)c(OC)c1	Pf growth 96h 2.6µM, Pf growth 48h 1.7µM
CC(=O)c1ccc(NC(=O)C2C3C=CC(O3)C2C(=O)O)cc1 (configuration not stated)	none
COc1cccc(Cn2c(N)c(C#N)c3nc4ccccc4nc32)c1OC	Pf growth 96h 10.4µM, Pf growth 48h inconclusive
Cc1cc(O)cc(O)c1-c1onc(C(F)(F)F)c1-c1cscn1	HCMV inh -71, HCV inhibitor inconclusive
O=C(CSc1nccn1Cc1ccccc1)NC1CCCC1	SARS PLpro yeast 12.6µM
CCOc1ccc(NC(=O)C(C)Oc2ccc(C#N)cc2)cc1S(=O)(=O)N1CCCC1 (configuration not stated)	Pf growth 96h inconclusive, Pf growth 48h inconclusive
Cc1c(N=Cc2ccc(-c3ccc(Cl)cc3)o2)c(=O)n(-c2ccccc2)n1C	none (no result: Pf growth 96h)
c1ccc(COC2COC3C(OCc4ccccc4)COC23)cc1 (configuration not stated)	none (no result: Sm TGR inh, Pf growth 96h, Pf growth 48h, SARS PLpro yeast)
CC1(C)CC(=O)C2=C(C1)N(c1ccccc1)C(=O)C2(O)C(F)(F)F (configuration not stated)	none
S=c1[nH]nc(-c2cccc(Cl)c2)n1/N=C/c1ccc(-c2ccccc2Br)o1	HCMV inh inconclusive, Pf growth 96h inconclusive, Pf growth 48h 10µM
CCOC(=O)CSC1=Nc2ccccc2C2=NC(CC(=O)NCc3ccc(OC)cc3)C(=O)N12 (configuration not stated)	Pf growth 48h 6.57µM (no result: Pf growth 96h)
CSCC(=O)Nc1cc(C)on1	none
Cc1cc(OCC(F)(F)C(F)(F)C(F)(F)C(F)(F)C(F)(F)C(F)F)nc(N)n1	Sm TGR inh inconclusive
CCOC(=O)c1c(S(=O)(=O)NCC(=O)Nc2ccccc2)c(C)n(C)c1C	none
COc1ccc2nc(C)cc(N3CCN(c4ccccc4)CC3)c2c1	Pf growth 96h 9.28µM, HCV inhibitor 22.4µM, Pf growth 48h 13.1µM
O=C(C1CCCO1)N1CCN(Cc2c(O)ccc3ccccc23)CC1 (configuration not stated)	Sm TGR inh 0.5µM (no result: Pf growth 48h)
CCOc1ccc2nc(NC(=O)c3ccccn3)sc2c1	HCMV inh -100, HCV inhibitor inconclusive
Cc1cccc(CC(=O)NCC2CCCCC2)c1	Pf growth 96h inconclusive (no result: HCMV inh)
CCCCCn1c(=O)c(C(=O)Nc2cc(C)ccn2)c(O)c2ccccc21	HCV inhibitor inconclusive, Pf growth 48h inconclusive
CCC(C)(C)n1nnnc1C(c1cc2cc(C)cc(C)c2[nH]c1=O)N1CCN(Cc2ccc3c(c2)OCO3)CC1 (configuration not stated)	HCMV inh -60, Sm TGR inh inconclusive, Pf growth 96h 0.52µM (no result: Pf growth 48h)
COc1cccc(NC(=O)N(C)C[C@H]2Oc3cc(C#Cc4ccncc4)ccc3S(=O)(=O)N([C@H](C)CO)C[C@H]2C)c1	HCMV inh -109 (no result: Sm TGR inh, Pf growth 96h, HCV inhibitor, Pf growth 48h, SARS PLpro yeast)
COc1ccc(C(=O)NNC(=S)NC(=O)c2cc(-c3ccccc3)nc3ccccc23)cc1	HCV inhibitor inconclusive
CSc1ncnc2c1ncn2CCCNCc1ccccn1	none (no result: Sm TGR inh, Pf growth 96h, HCV inhibitor, Pf growth 48h, SARS PLpro yeast)
COc1ccc(-c2nn3c(=O)cc(CN4CCN(C(=O)c5ccc(C(C)(C)C)cc5)CC4)nc3s2)cc1	none (no result: Pf growth 96h, HCV inhibitor, Pf growth 48h, SARS PLpro yeast)
COc1ccccc1CCC(=O)Nc1ccc(OC)c(S(=O)(=O)N2CCOCC2)c1	Pf growth 96h inconclusive
CCCCCCSc1ccc(-c2nc3ccc(C)cn3c2NCc2ccccc2)cc1	Pf growth 96h inconclusive, Pf growth 48h inconclusive
O=C(O)c1ccc(NC(=S)NC(=O)c2ccc(-c3ccc(Br)cc3)o2)cc1	Sm TGR inh 31.6µM, Pf growth 48h inconclusive
CCOC(=O)C1=C(CSCc2ccccc2)NC(=O)NC1c1cc(C)ccc1C (configuration not stated)	HCV inhibitor inconclusive, Pf growth 48h 13.1µM (no result: Pf growth 96h)
CC(=O)Nc1cccc(N=NN2CCCCC2)c1	none (no result: Sm TGR inh)
Cc1csc(C(=O)O)c1NC(=O)c1cccc([N+](=O)[O-])c1	none
Cc1ccc(NC2=C(N3CCCCC3)C(=O)c3ccccc3C2=O)cc1	HCMV inh -103, Sm TGR inh 13µM, Pf growth 96h 0.074µM, Pf growth 48h 0.17µM
COc1ccccc1C1CCN(Cc2ccc3ccccc3c2)CC1	HCMV inh -67, Pf growth 96h inconclusive (no result: Pf growth 48h)
Cc1ccc(S(=O)(=O)NCCCN2CCOCC2)c(C)c1	none
CCCCNC(=O)c1ccc2c(c1)N=C(CC)c1ccccc1S2	none (no result: Pf growth 96h, HCV inhibitor, Pf growth 48h, SARS PLpro yeast)
CCOC(=O)N1CCN(C(=O)C(CC(C)C)NS(=O)(=O)c2ccc3c(c2)oc(=O)n3C)CC1 (configuration not stated)	Pf growth 96h 10µM (no result: Pf growth 48h)
COc1cc2cc(C(=O)NC(C)c3cccc4ccccc34)c(N)nc2cc1OC (configuration not stated)	none (no result: Sm TGR inh, Pf growth 96h, HCV inhibitor, Pf growth 48h, SARS PLpro yeast)
CN(Cc1ccccc1)C(=O)COC(=O)c1cc(NS(=O)(=O)c2cccs2)ccc1O	Pf growth 96h inconclusive, HCV inhibitor 10µM
